Screens deposited in PubChem BioAssay by National Center for Advancing Translational Sciences (NCATS).
FMDV antiviral = Primary qHTS Assay for Foot and Mouth Disease Virus Antivirals against NCGC Sytravon and CBC Compound Libraries: Firefly Luciferase Signal; FMDV antiviral cell assay, firefly luciferase signal; Potency, µM (titrated, usually from 57.5 µM), actives largely listed as inhibitors; 0.23% of 120,000 active; AID 1745856, 2022; note: nearly all actives have a fitted effect of over 60% in size
FMDV RLuc = Primary qHTS Assay for Foot and Mouth Disease Virus Antivirals against NCGC Sytravon and CBC Compound Libraries: Renilla Luciferase Signal | 0.32% of 120,000 active | Potency, µM (series often up to 57.5 µM), actives largely listed as inhibitors | AID 1745857, 2022 | FMDV replicon cells, Renilla luciferase signal; note: nearly all actives have a fitted effect of over 55% in size
Numbers stand for hits; - = inactive; ? = inconclusive; [ ] = dose if it differs, or a comment. In the library only some 0.45% were active in any assay of this set; here they are far more common. Calls come from the whole dose curve.

SMILES	FMDV antiviral	FMDV RLuc
O=C(Nc1ccc(-c2nc3ccccc3o2)c(O)c1)c1cccc(I)c1	-	-
NC(=O)NC(=O)CSc1nc2ccccc2c(=O)n1-c1ccccc1Cl	-	-
Cn1c(=O)c2c(ncn2CC(=O)Nc2ccccc2Cc2ccccc2)n(C)c1=O	-	-
COc1cc(/C=C2\NC(=O)NC2=O)c(Br)cc1OCC(=O)O	-	-
COc1ccc(Cl)cc1NC(=O)CSc1nc2c(c(=O)n1C)SCC2	-	-
CCCCC(=O)Nc1ccc2oc(-c3ccc(F)cc3Cl)nc2c1	-	-
CCCCCS(=O)(=O)c1oc(-c2cccs2)nc1S(=O)(=O)c1ccc(C)cc1	-	-
Cc1cc(C)c2c(-n3cccc3)nn(CCCC(=O)Nc3ccc(F)cc3C)c2n1	-	-
CC(C)CCNC(=O)CSc1nc2ccsc2c(=O)n1Cc1ccccc1	-	-
CCCCC(CC)CN=C(N)NC(N)=NCCCCCCN=C(N)NC(N)=NCC(CC)CCCC (stereo not drawn)	?	28.2µM
Cc1cc2oc(=O)cc(CSc3nnc4ccccn34)c2cc1C(C)C	-	-
N#Cc1c(NC(=O)c2cc(=O)c3ccccc3o2)sc2c1CCCC2	-	-
CCCOc1ccc(-c2nc(C#N)c(NCCN(C)C)o2)cc1	-	-
COc1cc(Cl)c(NC(=O)C2CCN(c3nccnc3Oc3ccc(C)cc3)CC2)c(OC)c1	-	-
O=C(Nc1ccc(F)c(Cl)c1)c1ccc(-c2ccccc2)cc1	-	-
Cc1ccc2c(C=O)c(C)[nH]c2c1	-	-
N#CCCn1cc(-c2csc(NC3CC3)n2)c2ccccc21	-	-
CCCn1nc(C(=O)Nc2ncc(Cc3cccc(Cl)c3)s2)ccc1=O	28µM	?
CC(=O)c1ccc(S(=O)(=O)N2CCn3cccc3C2c2ccc(F)c(F)c2)cc1 (stereo not drawn)	-	-
N#Cc1c(NC(=O)c2ccnn2C(F)F)sc2c1CCCC2	?	3.16µM
CCCCOc1ccc(C(=O)NCCS(=O)(=O)N2CCN(c3ccc(F)cc3)CC2)cc1	-	-
O=C(CCCCl)Nc1ncc(Cc2cccc(Cl)c2)s1	-	-
CCC1CN(C(=O)N2CCC(C(=O)N3CCN(c4cccc(C)c4C)CC3)CC2)c2ccccc2O1 (stereo not drawn)	?	28µM
COc1ccccc1Nc1nc2ccccc2nc1NS(=O)(=O)c1ccc(Cl)s1	-	-
Cc1cc(C)n(-c2cc(NC3CCCCCC3)ncn2)n1	-	-
SMILES	FMDV antiviral	FMDV RLuc
O=C(Nc1cccc(Br)c1)Nc1ccc2c(c1)N(C(=O)c1ccccc1)CC2	?	14.1µM
O=C(Nc1ccccc1-c1nc2ccccc2s1)c1ccc(F)cc1	-	-
Cc1cc([N+](=O)[O-])ccc1N=C/C(Br)=C/c1ccccc1	-	-
Cc1cc(N2CCOCC2)nc(N2CCN(C(=O)Nc3ccccc3)CC2)n1	-	-
COc1ccc(-c2nsc(NC(=O)COc3ccccc3OC)n2)cc1	-	-
CC(Nc1ccc([N+](=O)[O-])c2cnccc12)c1ccc(F)cc1 (stereo not drawn)	?	25.1µM
COc1ccc(OC)c(NC(=O)c2ccc(-c3nc(COc4ccccc4)c(C)o3)cc2)c1	-	-
N#CC1=C(SCc2ccc(Cl)cc2)NC(=O)C(C#N)C12CCCC2 (stereo not drawn)	?	10µM
COc1ccc(-n2c(=O)c3c4c(sc3n3cnnc23)CCC4)cc1	-	-
CSCc1ccc(C(=O)Nc2ccc(F)cc2Cl)o1	-	-
Cc1ccc(Cl)cc1-n1nnc(-c2nsc(NC(=O)c3ccccc3Cl)n2)c1C	-	-
CCCn1c(NCc2ccc(C)cc2)nc2c1c(=O)n(C)c(=O)n2C	?	28µM
Cc1ccc(S(=O)(=O)Oc2ccc(C3C4=C(CC(C)(C)CC4=O)OC4=C3C(=O)CC(C)(C)C4)cc2)cc1	-	-
COc1ccc2c(C)c(CCC(=O)NCCCN3CCOCC3)c(=O)oc2c1C	-	-
CCCSc1ncc(Cl)c(C(=O)N(Cc2ccc(Cl)cc2)Cc2ccco2)n1	-	-
COc1ccccc1C(=O)Nc1nc(-c2ccc(Br)cc2)ns1	-	-
CCCCOc1ccc(C(=O)NCCS(=O)(=O)N2CCN(c3ccccc3OC)CC2)cc1	17.8µM	?
Cc1ccc(NC(=O)CSc2ncnc3ccccc23)c(Cl)c1	-	-
CC(C)=CCNc1ncnc2c1ncn2[C@@H]1O[C@H](CO)[C@@H](O)[C@H]1O	-[11.5 µM]	-
Cn1c(=O)c2c(nc(NCCO)n2Cc2cccc(C(F)(F)F)c2)n(C)c1=O	?	10µM
O=S(=O)(Nc1nc2ccccc2nc1Nc1cccc(F)c1)c1cccc(Cl)c1	3.55µM	3.98µM
Cc1cc(N2CCCC2)nc(Nc2ccc(NC(=O)Nc3ccc(Cl)cc3)cc2)n1	-	-
CN1CCN(C(=O)C2CCN(c3nn4cc(-c5ccc(F)cc5)nc4s3)CC2)CC1	-	-
Cc1cc(C)n(-c2nc(-c3ccccc3)cc(=O)n2CC(=O)Nc2ccccc2)n1	-	-
COc1ccc(NC(=O)CCc2c(C)nc3cc(-c4cccc(F)c4)nn3c2C)cc1Cl	28.2µM	-
SMILES	FMDV antiviral	FMDV RLuc
Oc1ccc(O)c(C2C[C@@H]3CC[C@H]2C3)c1 (stereo partly drawn)	-	-
Cn1c(=O)c2c(nc(NCCO)n2Cc2ccccc2F)n(C)c1=O	13µM	13µM
CC1=C(C#N)C(c2cc(Br)ccc2OC(F)F)C(C#N)=C(C)N1	?	28µM
CCn1c2ccccc2c2cc(CNCC3CCNCC3)ccc21	?	28.2µM
Cc1cccc(Cn2c(NCCO)nc3c2c(=O)n(C)c(=O)n3C)c1	?	11µM
Cc1cc(C)n(-c2ncnc3scc(-c4ccc(Cl)cc4)c23)n1	-	-
Cc1cc(C)cc(C(=O)NCCc2csc(-c3ccc(C(F)(F)F)cc3)n2)c1	-	-
COc1ccc(NC(=O)Cn2c(=O)oc3cc(S(=O)(=O)N4CCC(C)CC4)ccc32)c(OC)c1	?	10µM
CC(C)NC(=O)CN(C)CC(O)COc1cc(Cl)ccc1Cl (stereo not drawn)	-	-
CCCCOc1ccc(CNC(=O)c2cc3n(n2)CCCN(Cc2ccc(C)cc2)C3=O)cc1	14µM	-
CN(Cc1cccs1)C(=O)CCl	?	28.2µM
Cc1ccc(C(=O)C(C)OC(=O)C23CC4CC(CC(O)(C4)C2)C3)cc1C (stereo not drawn)	-	-
COc1cc(CNCC2CCNCC2)ccc1OCc1ccccc1Cl	?	35.5µM
COc1cc(/C=C/C(=O)c2ccccc2C)cc(OC)c1OC(F)F	?	28.2µM
CCc1nn2c(=O)cc(CNc3ccc4c(c3)OCCCO4)nc2s1	4.5µM	-
CC(C)NC(=O)c1cccc2c1CCCN2CC(=O)NC(C)c1ccccc1 (stereo not drawn)	-	-
CC(=O)c1[nH]c(C)c(C(=O)NCc2ccc(Cl)cc2)c1C	11.2µM	?
Cc1cc(C)cc(NC(=O)CCn2cnc3c2c(=O)n(C)c(=O)n3C)c1	-	-
CC(=O)Nc1ccc(NC(=O)C(C)OC(=O)c2ccc3c(c2)NC(=O)CS3)cc1 (stereo not drawn)	-	-[1.06 µM]
Nc1nccnc1C(=O)NCc1ccc(OCc2cccc(F)c2)cc1	?	11.2µM
CCOc1ccc(CN2CCN(Cc3ccc4c(c3)c3ccccc3n4CC)CC2)cc1	-	?
CCc1c(C)sc2c1CCN(C(=O)Nc1ccccc1C(=O)OC)C2c1ccc(F)cc1 (stereo not drawn)	-	-
CCOc1ccc(S(=O)(=O)Nc2nc3ccccc3nc2Nc2ccc(F)cc2)cc1	-	-
N#Cc1c(NC(=O)c2ccnn2C(F)F)sc2c1CCC2	?	3.16µM
Cc1ccc(-c2cc3n(c2)CCc2ccccc2-3)cc1	-	?
N#C/C(=C/c1ccc2ncccc2c1)c1nc2ccccc2[nH]1	-	-
Cc1cccc(Cn2c(NCCN3CCOCC3)nc3c2c(=O)n(C)c(=O)n3C)c1	-	-
